About 83,000 compounds went through this panel and 20% of them were active in at least one assay; those are over-represented in the sample as a whole.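 Single-concentration screen, 48 h exposure, 96-well plates. Endpoint: percent growth. Below 10 = active.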 The source made the active and inactive calls.
Assays:
Assay in all cases: NCI-60 one-dose screen, 48 h (100 = growth as untreated, 0 = no growth, -100 = all killed)
Conditions in all cases: 10 µM unless noted
[1] = tested on: SK-MEL-2 melanoma
[2] = tested on: EKVX NSCLC
[3] = tested on: SN12C renal
[4] = tested on: UO-31 renal
[5] = tested on: TK-10 renal
[6] = tested on: ACHN renal
[7] = tested on: CAKI-1 renal
[8] = tested on: A498 renal
[9] = tested on: HL-60(TB) leukemia
[10] = tested on: CCRF-CEM leukemia
[11] = tested on: SR leukemia
[12] = tested on: RPMI-8226 leukemia
[13] = tested on: OVCAR-8 ovarian
[14] = tested on: OVCAR-5 ovarian
[15] = tested on: OVCAR-4 ovarian
[16] = tested on: SK-OV-3 ovarian
[17] = tested on: IGROV1 ovarian
[18] = tested on: OVCAR-3 ovarian
[19] = tested on: HS 578T breast
[20] = tested on: MOLT-4 leukemia

Measured: growth

O=C(CBr)OCCOC(=O)CBr
active: [4] -92.4% | [10] -15.5% | [11] 8.37% | [17] -45.8% | [19] 3.4%
inactive: [1] 103% | [2] 101% | [3] 58% | [5] 130% | [6] 83% | [7] 33.5% | [8] 150% | [9] 42.4% | [12] 33.8% | [13] 93.7% | [14] 117% | [15] 38.3% | [16] 133% | [18] 87.5%

CC(=O)OC1CC2(O)C(CCC3(C)C(c4ccc(=O)oc4)CCC32O)C2(C)CCC(OC3OC(CO)C(O)C(O)C3O)C=C12 (stereo not drawn)
active: [1] -23.2% | [2] -89.1% | [3] -6.05% | [4] -80.8% | [5] -92.3% | [6] -79.8% | [7] -93.5% | [8] -33.8% | [9] -46.1% | [10] -25.1% | [11] -15.3% | [12] -23.3% | [13] -55.6% | [14] -73.5% | [15] -64.4% | [16] -13.9% | [17] -26.5% | [18] -100% | [19] -11.3%

C[C@]12CCc3nc(-c4ccc(O)c(O)c4)sc3C1=CC[C@@H]1[C@@H]2CC[C@]2(C)C(=O)CC[C@@H]12
inactive: [1] 104% | [2] 95.7% | [3] 72.7% | [4] 43% | [5] 53.6% | [6] 51.3% | [7] 39.7% | [8] 113% | [9] 51.4% | [20] 45.4% | [11] 39.3% | [13] 29.9% | [14] 112% | [15] 67.1% | [16] 89.7% | [17] 38.6% | [18] 87.5% | [19] 66.8%
active: [12] 9.9%

COc1ccc(C(C#N)C(C)=O)cc1 (stereo not drawn)
inactive: [1] 103% | [2] 108% | [3] 102% | [4] 90.4% | [5] 96.8% | [6] 99.8% | [7] 95.3% | [8] 96.8% | [9] 110% | [20] 99.7% | [11] 98.8% | [12] 101% | [13] 95.5% | [14] 95.3% | [15] 131% | [16] 99% | [17] 114% | [18] 108%

COc1cc(C2C3=C(CCCC3=O)N(CCO)c3cc4c(cc32)CCC4)cc(OC)c1OC (stereo not drawn)
inactive: [1] 76.9% | [2] 81.2% | [3] 92.6% | [4] 67.8% | [5] 82.1% | [6] 94.9% | [7] 64% | [8] 100% | [9] 102% | [10] 20.3% | [11] 117% | [12] 76.2% | [13] 83.5% | [14] 96.1% | [15] 75.5% | [16] 114% | [17] 98.4% | [18] 93.5% | [19] 99.9%

O=C(NC1=NCC[Se]1)c1ccccc1O
inactive: [1] 83% | [2] 73% | [3] 68.4% | [4] 17.8% | [5] 56.7% | [6] 79.8% | [7] 50.8% | [8] 88.5% | [9] 58.8% | [20] 30.3% | [11] 19% | [12] 64.8% | [13] 47.4% | [14] 53.3% | [15] 71.1% | [16] 135% | [18] 69.8% | [19] 35.5%
active: [17] -8.34%

— PubChem BioAssay (NCI)
